This note sets out measurements from PubChem BioAssay.

A short description of assay [1]: reducers of endogenous Her2 protein level, primary screen, SKBR3 breast tumor cells, AlphaScreen, ATP viability (AID 461;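 active means Her2 level under about 52% in both replicate screens, with viability over 70% of control, limit read from the data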;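 on Her2 level: lower value means less Her2 protein in the cells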;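 on viability: percent of carrier control wells set as 100% viability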). The note with it: 18-24 h, measured here: SKBR3 viability, ATP luminescence, at 10 µM. (In Alpha technology, singlet oxygen from a donor bead excites a nearby acceptor bead.)
Assay [2] has as its target Receptor tyrosine-protein kinase erbB-2 (Homo sapiens) (UniProt P04626). Described as above. The settings on record: 18-24 h, at 10 µM, stronger effect = lower value.
Assay [3] can be described thus: SK-BR-3 cell growth inhibitors, pilot screen, 24 h, human (AID 572;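 active means viability at or below 10% of carrier control in both of two separate runs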;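 further: compound exposure lasted between 18 and 24 h rather than exactly 24 h; 100% = carrier-treated control wells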). The settings on record: SK-BR-3 viability, CellTiter-Glo luminescence, at 10 µM, stronger effect = lower value. In general terms: ATP-based viability assays read luminescence as a measure of living cells.
Assay [4] in a line: HUVEC growth inhibition – cell-based, human, primary screen (AID 575).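 Further: 100% = median of untreated cell wells with 0.1% DMSO on each plate.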 The note with it: HUVEC proliferation, CellTiter-Glo luminescence, 72 h; at 10 µM; stronger effect = lower value.
Assay [5] is described as follows: growth inhibitors of H69AR lung tumor, primary screen, human, duplicate replicates (AID 580;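 active means viability at or under a set limit in both replicates, limit being median viability minus 3 SD, cut at about 48% in these data, passing the limit was not always enough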;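 further: 100% = mean luminescence of untreated wells and 0% = no signal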). The note with it: H69AR lung tumor cells viability, ATP luminescence, 72 h; at 10 µM; stronger effect = lower value.
Assay [6] in a line: reversal of MRP1-mediated doxorubicin resistance, pilot screen, H69AR cells, doxorubicin co-treatment (AID 601;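 active means viability loss from added drug above about 55%, and viability with drug at most 40%, in both replicates, limit read from the data, passing the limit was not always enough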). The settings on record: CellTiter-Glo, 72 h, at 10 µM; for differential viability (reversal): stronger effect = higher value.
The nature of assay [7]: 384-well plate pilot, post-Golgi transport modulator project, inhibition of yeast transport mutant growth (AID 636; in the data active means inhibition above about 31%). The note with it: absorbance 615 nm, about 18 h, stronger effect = higher value.
Assay [8] can be described thus: growth suppression of yeast trafficking mutant, preliminary HTS, modulators of trafficking downstream of Golgi apparatus project, 1536-format plate, OD 615 nm (AID 637; in the data active means inhibition above about 30%). The settings on record: yeast transport mutant growth, absorbance 615 nm, 18 h; stronger effect = higher value.
Assay [9] in a line: OD615 S. cerevisiae growth inhibition, permissive medium, pilot counter-assay, permissive growth control for S. cerevisiae lifespan shortening project (AID 705;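 active means growth inhibition above 25% in both replicates, a cutoff set 3 SD above the mean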). The settings on record: OD615, 24 h, at 10 µM, stronger effect = higher value.
Assay [10] can be described thus: Restrictive medium S. cerevisiae growth inhibition, OD615, pilot screen of yeast lifespan reduction project, restrictive growth control (AID 706;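 active means growth inhibition above a set limit, 3 SD over mean compound inhibition, in both replicates, cut at about 43% in these data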;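 further: modified DeaD lifespan yeast strain shifted to restrictive glucose medium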). The note with it: OD615, 48 h, at 10 µM, stronger effect = higher value.
Assay [11] can be described thus: viability gain of MRP-1-high H69AR cells under doxorubicin, pilot screen, MRP-1 activator project, CellTiter-Glo, duplicate (AID 807;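 active means viability increase at or above a cutoff of the median across tested compounds plus 3 SD, cut at about 8.5% in these data, passing the limit was not always enough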;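 further: compound pretreatment 18-22 h then 72 h combined with doxorubicin; 0% = doxorubicin alone and 100% = vehicle without doxorubicin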). The settings on record: H69AR viability with doxorubicin, CellTiter-Glo luminescence; at 10 µM; stronger effect = higher value.
Assay [12] can be described thus: growth suppression of beta-catenin knockout HCT116, pilot screen, human colon tumor cells (AID 823;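 active means cell viability at or below a set limit in both duplicate runs, the limit being the all-compound median minus 4 SD, cut at about 23% in these data, passing the limit was not always enough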;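 further: 0% = wells killed by 20 µM Hyamine and 100% = untreated DMSO cell wells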). The settings on record: CellTiter-Glo, 60 h, at 10 µM, stronger effect = lower value.
Assay [13] is described as follows: growth suppression of PTEN-deleted HCT116, pilot screen, cell-based, HCT116 clonal line, CellTiter-Glo (AID 824;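 active means viability at or below 27.92% in each of two runs, the all-compound median minus 4 SD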;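 further: 0% = 20 µM Hyamine control and 100% = vehicle cell control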). The note with it: 60 h, at 10 µM, stronger effect = lower value.
A short description of assay [14]: inhibitors of the yeast RAM network, pilot screen, dse1pr::URA3 reporter, 5-FOA selection (AID 869;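 active means inhibition over a set limit, the all-compound mean plus 3 SD, in both replicate runs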;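 further: 0% = DMSO wells with no growth and 100% = 10 µM 1-NA-PP1 with full growth; RAM network block rescues cells from 5-FOA so hits raise OD615 growth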). The note with it: S. cerevisiae dse1pr::URA3 5-FOA growth, OD615, 2 d; at 10 µM; stronger effect = higher value; strain carries analog-sensitive mutant Cbk1 kinase.
The mark [15] stands for this setting: H69AR cells + 2 uM doxorubicin, measured here: viability with 2 uM doxorubicin, stronger effect = lower value.
Setting [16] is: H69AR cells, compound alone cytotoxicity.

SMILES strings stand for the structures. Results filed as inconclusive are left out. Calls of active or inactive are those of the source.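 How the source made its calls, unless noted: active means viability at or below 30% in both replicate assays; inconclusive means viability at or below 30% in just one of the two assays; inactive means the rest.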

Sequence of Receptor tyrosine-protein kinase erbB-2 (Homo sapiens) (P04626 whole entry, looked up): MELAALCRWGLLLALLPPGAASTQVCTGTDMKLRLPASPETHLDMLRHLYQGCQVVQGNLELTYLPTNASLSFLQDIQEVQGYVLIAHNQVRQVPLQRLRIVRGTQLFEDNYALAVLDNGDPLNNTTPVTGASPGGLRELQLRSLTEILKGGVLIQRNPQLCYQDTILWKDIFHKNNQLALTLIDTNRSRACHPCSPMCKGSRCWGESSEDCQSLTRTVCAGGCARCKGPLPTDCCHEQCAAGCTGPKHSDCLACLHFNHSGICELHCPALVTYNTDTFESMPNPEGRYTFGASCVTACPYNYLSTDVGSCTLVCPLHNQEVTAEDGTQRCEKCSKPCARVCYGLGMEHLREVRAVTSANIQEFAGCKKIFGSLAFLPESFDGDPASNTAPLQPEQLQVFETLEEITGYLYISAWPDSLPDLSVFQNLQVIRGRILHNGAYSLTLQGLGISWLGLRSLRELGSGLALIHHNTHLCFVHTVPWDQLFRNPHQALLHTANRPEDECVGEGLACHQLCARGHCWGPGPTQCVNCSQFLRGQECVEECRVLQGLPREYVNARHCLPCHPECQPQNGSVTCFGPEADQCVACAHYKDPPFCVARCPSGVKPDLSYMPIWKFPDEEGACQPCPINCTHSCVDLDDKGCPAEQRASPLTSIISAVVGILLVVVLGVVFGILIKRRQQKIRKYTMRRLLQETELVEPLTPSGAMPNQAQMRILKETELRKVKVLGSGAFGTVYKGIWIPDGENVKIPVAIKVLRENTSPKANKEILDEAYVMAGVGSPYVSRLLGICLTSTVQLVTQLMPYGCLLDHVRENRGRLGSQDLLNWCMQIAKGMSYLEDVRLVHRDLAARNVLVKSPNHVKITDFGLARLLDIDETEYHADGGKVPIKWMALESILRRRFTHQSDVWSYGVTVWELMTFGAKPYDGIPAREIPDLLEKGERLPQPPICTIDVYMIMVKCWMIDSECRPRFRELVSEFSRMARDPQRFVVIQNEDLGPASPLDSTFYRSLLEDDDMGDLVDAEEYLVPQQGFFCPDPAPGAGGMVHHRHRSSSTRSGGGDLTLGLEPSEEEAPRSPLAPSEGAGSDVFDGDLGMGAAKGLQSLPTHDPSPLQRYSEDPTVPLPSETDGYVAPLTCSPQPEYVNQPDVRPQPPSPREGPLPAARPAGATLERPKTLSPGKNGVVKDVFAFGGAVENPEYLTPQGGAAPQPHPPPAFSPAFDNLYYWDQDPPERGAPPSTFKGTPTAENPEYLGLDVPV

Usually viability stands for a read-out of living cells in per cent, often relative to untreated cells. As a reminder, the inhibition is the relative decrease from the control value, in per cent. In the case of `Clc1ccc(C2Nc3ccccc3-n3cccc32)cc1` (stereo not given), the viability is 92% in assay [1]; 92% (inactive) in assay [3]; 60.8% (inactive) in assay [4]; 66.7% (inactive) in [5]; 75.9% in assay [6] (setting [15]); 66.7% in assay [6] (setting [16]). The viability in assay [12] is 82.8% (inactive); in assay [13], 81.3% (inactive). The Her2 level in assay [2] was 82% (inactive). Moreover, in assay [6] (H69AR cells + 2 uM doxorubicin), the differential viability (reversal) is -9.2% (inactive). The inhibition is -3.87% (inactive) in assay [7], 7% (inactive) in assay [8] and 3.41% (inactive) in assay [14]. Moreover, the growth inhibition in assay [9] was -26% (inactive); in [10], -13.6% (inactive). For the same compound, the viability increase in assay [11] was -4.67% (inactive).

For the compound `CCOC(=O)C1CCCN(c2c(Nc3ccc(C)c(C)c3)c(=O)c2=O)C1` (stereo not given), the viability in [1] was 84%; in assay [3], 84% (inactive); in assay [4], 91.7% (inactive); in assay [5], 87.6% (inactive). The Her2 level in assay [2] was 99% (inactive). The values for the inhibition in assay [7] and in assay [8] were 0% (inactive) and -4.43% (inactive), respectively.

With `Fc1ccc(C2C3=C(Nc4ncnn42)c2ccccc2OC3c2ccncc2)cc1` (stereo not given), the viability in assay [1] was 85.5%; in [3], 85.5% (inactive); in assay [4], 86.7% (inactive); in assay [5] it was 78.8% (inactive). For the same compound, the Her2 level in assay [2] is 85.5% (inactive). Also, the inhibition in assay [7] is -2.11% (inactive); in assay [8] it was -3.71% (inactive).

For `COc1ccc(OC)c(NC(=O)CCNS(=O)(=O)c2cccs2)c1`, the viability in assay [1] was 95%; in assay [3], 95% (inactive); in [4], 92.4% (inactive); in assay [5] it was 99.8% (inactive); in [6] (setting [15]), 94.2%; in assay [6] (setting [16]), 99.8%. Further, in assay [13], the viability was 96.1% (inactive). Further, the Her2 level in assay [2] was 103% (inactive). The differential viability (reversal) in [6] (H69AR cells + 2 uM doxorubicin) is 5.6% (inactive). Moreover, the inhibition in [7] is -3.6% (inactive); in assay [8], 23.3% (inactive); in assay [14] it was 2.21% (inactive). In addition, the growth inhibition is -2.31% (inactive) in assay [9] and 13.9% (inactive) in assay [10]. For the same compound, the viability increase in [11] was -2.82% (inactive).

As for `CC(NC(=O)c1cn(C)c2ccc(S(=O)(=O)N3CCCC3)cc2c1=O)c1ccc2c(c1)OCCO2` (stereo not given), the viability was 89% in [1]; 89% (inactive) in [3]; 85.6% (inactive) in assay [4]; 77.8% (inactive) in assay [5]; 44% in assay [6] (setting [15]); 77.8% in assay [6] (setting [16]). The figures for the viability in assay [12] and in assay [13] were 75.5% (inactive) and 76% (inactive), respectively. Moreover, in assay [2], the Her2 level is 78.5% (inactive). In assay [6] (H69AR cells + 2 uM doxorubicin), the differential viability (reversal) is 33.8% (inactive). Besides, the inhibition in [7] is -6.22% (inactive); in assay [8] it was 4.75% (inactive); in assay [14], 2.6% (inactive). Also, the results for the growth inhibition in [9] and in [10] were -9.02% (inactive) and -24.8% (inactive), respectively. Further, the viability increase in assay [11] was -4.7% (inactive).

On to `CC[C@]1(O)C[C@@H]2CN(CCc3c([nH]c4ccccc34)[C@@](C(=O)OC)(c3cc4c(cc3OC)N(C)[C@H]3[C@@](O)(C(=O)OC)[C@H](OC(C)=O)[C@]5(CC)C=CCN6CC[C@]43[C@@H]65)C2)C1`, for which the viability was 108% in assay [1]; 108% (inactive) in [3]; 10.5% (active) in assay [4]; 55.7% in assay [6] (setting [15]); 17.5% in assay [6] (setting [16]). The Her2 level in [2] was 78.5% (inactive). Moreover, the differential viability (reversal) in assay [6] (H69AR cells + 2 uM doxorubicin) is -38.2% (inactive).

`O=C(COC(=O)c1cnccn1)c1ccc(OC(=O)c2ccccc2)cc1`: the viability in assay [1] was 104%; in assay [3] it was 104% (inactive); in [4], 87.8% (inactive); in assay [5] it was 96.2% (inactive); in assay [6] (setting [15]), 98.3%; in assay [6] (setting [16]) it was 96.2%. Further, the results for the viability in assay [12] and in assay [13] were 93.3% (inactive) and 95.2% (inactive), respectively. Also, the Her2 level in [2] was 100% (inactive). For the same compound, the differential viability (reversal) in assay [6] (H69AR cells + 2 uM doxorubicin) was -2.16% (inactive). The results for the inhibition in assay [7], in assay [8] and in [14] were -1.67% (inactive), 5.67% (inactive) and 2.84% (inactive), respectively. Moreover, the figures for the growth inhibition in assay [9] and in [10] were -19.2% (inactive) and -15.1% (inactive), respectively. For the same compound, the viability increase in assay [11] was -0.85% (inactive).

Turning to `Cc1cccc(-n2c(=O)cc(N3CCN(c4ccc(F)cc4)CC3)[nH]c2=O)c1`, the viability in assay [1] was 85.5%; in [3] it was 85.5% (inactive); in assay [4] it was 66.5% (inactive); in assay [5] it was 71.9% (inactive); in [6] (setting [15]), 71.8%; in assay [6] (setting [16]) it was 71.9%. In addition, the viability in assay [12] was 79.3% (inactive); in assay [13], 66.1% (inactive). In addition, the Her2 level in [2] was 110% (inactive). Also, the differential viability (reversal) in assay [6] (H69AR cells + 2 uM doxorubicin) was 0.095% (inactive). Further, the inhibition in assay [7] is -2.13% (inactive); in assay [8] it was -2.33% (inactive); in [14], 4.09% (inactive). The results for the growth inhibition in assay [9] and in assay [10] were -12.5% (inactive) and -8.2% (inactive), respectively. In addition, the viability increase in [11] is -5.2% (inactive).

In the case of `CC(=O)O[C@]1(C(C)=O)CC[C@H]2[C@@H]3C[C@H](C)C4=CC(=O)CC[C@]4(C)[C@H]3CC[C@@]21C`, the viability is 153% in assay [1]; 153% (inactive) in [3]; 83.3% (inactive) in assay [4]; 6.83% in assay [6] (setting [15]); 1.8% in assay [6] (setting [16]). The Her2 level in assay [2] was 65% (inactive). For the same compound, the differential viability (reversal) in assay [6] (H69AR cells + 2 uM doxorubicin) is -5.03% (inactive).

On to `CSc1nc2ccc(Nc3nc(N4CCOCC4)nc(N4CCOCC4)n3)cc2s1`, for which the viability is 62.5% in [1]; 62.5% (inactive) in [3]; 18.5% (active) in [4]; 56.8% (inactive) in assay [5]; 60.5% in assay [6] (setting [15]); 56.8% in assay [6] (setting [16]). Further, the results for the viability in [12] and in assay [13] were 68% (inactive) and 66.5% (inactive), respectively. Further, in [2], the Her2 level was 106% (inactive). Moreover, the differential viability (reversal) in [6] (H69AR cells + 2 uM doxorubicin) was -3.63% (inactive). In addition, the inhibition in assay [7] was 3.08% (inactive); in [8] it was -0.5% (inactive); in [14], 1.97% (inactive). Also, the growth inhibition is -4.93% (inactive) in assay [9] and -5.7% (inactive) in assay [10]. Also, the viability increase in [11] is -5.72% (inactive).

Take `Cc1csc(NC(=O)CSc2nnc(Cc3cccn3C)n2-c2ccc(F)cc2)n1`: the viability in assay [1] was 77.5%; in assay [3], 77.5% (inactive); in assay [4], 84.8% (inactive); in [5] it was 89.8% (inactive); in [6] (setting [15]), 88.8%; in assay [6] (setting [16]), 89.8%. The viability is 94% (inactive) in assay [12] and 95.5% (inactive) in [13]. Besides, the Her2 level in [2] was 94% (inactive). Besides, the differential viability (reversal) in assay [6] (H69AR cells + 2 uM doxorubicin) is 1.05% (inactive). The results for the inhibition in [7], in assay [8] and in assay [14] were 4.67% (inactive), -1.64% (inactive) and 4.11% (inactive), respectively. Besides, the values for the growth inhibition in assay [9] and in assay [10] were -9.58% (inactive) and -0.31% (inactive), respectively. Moreover, the viability increase in [11] was -2.25% (inactive).

Consider `CCN(c1ccc2c(c1)OCO2)S(=O)(=O)c1cc(Br)cc2c1N(C(=O)C1CC1)CC2`, for which the viability was 131% in [1]; 131% (inactive) in assay [3]; 89.6% (inactive) in [4]; 73.9% (inactive) in assay [5]; 62% in [6] (setting [15]); 73.9% in [6] (setting [16]). The viability is 72.4% (inactive) in [12] and 72% (inactive) in [13]. Moreover, the Her2 level in assay [2] was 92.5% (inactive). For the same compound, the differential viability (reversal) in assay [6] (H69AR cells + 2 uM doxorubicin) is 11.9% (inactive). Also, the inhibition was -10% (inactive) in assay [7], 3.17% (inactive) in [8] and 3.91% (inactive) in [14]. In addition, the growth inhibition in assay [9] is -12.3% (inactive); in assay [10], -14.7% (inactive). Also, in [11], the viability increase was -3.72% (inactive).
